Test results taken from PubChem BioAssay AID1159580 (chemical genetic matrix, 2015).
Several values for one entry are separate records, joined by “and”; a condition that tells them apart may be missing. Identical values can stand only once. The campaign covered roughly 5,500 compounds. About 2,000 (36%) were called active. Not shown: some 18% with an inconclusive outcome. Rule as the data show it: active = normalized growth mostly below about 0.91 (no sharp cut-off); inconclusive = no clear call, values can overlap the other calls; inactive = mostly above about 0.92. The list shows a part of the results.

Assay: chemical genetic growth profiling, strain panel (AID 1159580);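 also: tested at 20 µM; growth read once vehicle control cultures reached saturation at 30 °C; 1 = growth at the plate median or of vehicle wells; lower values mean less growth of the strain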
Details: S. cerevisiae deletion strains, growth OD

Measured: normalized growth

CC12CCC3C(=CCc4cc(O)ccc43)C1CCC2=O (stereo not given)
active: locus YDR137W, strain rgp1, active compounds read low 0.614 | locus YDR162C, strain NBP2, active compounds read low 0.515 | locus YLR039C, strain RIC1, active compounds read low 0.397 | locus YLR262C, strain YPT6 (second series), active compounds read low 0.598 | locus YLR262C, strain YPT6, active compounds read low 0.377 | locus YLR342W, strain FKS1 (second series), active compounds read low 0.76 | locus YNL307C, strain MCK1, active compounds read low 0.826 | locus YNR052C, strain pop2, active compounds read low 0.901 | locus YOR184W, strain ser1, active compounds read low 0.81 | locus YPR163C, strain tif3, active compounds read low 0.875
inactive: locus YAL021C, strain ccr4, active compounds read low 0.932 | locus YAL026C, strain drs2, active compounds read low 0.992 | locus YAL030W, strain snc1, active compounds read low 0.998 | locus YBL061C, strain skt5, active compounds read low 0.971 | locus YBR009C, strain hhf1, active compounds read low 0.972 | locus YBR021W, strain FUR4, active compounds read low 0.913 | locus YBR023C, strain chs3, active compounds read low 0.974 | locus YBR171W, strain sec66, active compounds read low 0.986 | locus YBR229C, strain ROT2, active compounds read low 0.989 | locus YBR231C, strain swc5, active compounds read low 0.978 | locus YBR279W, strain paf1, active compounds read low 0.964 | locus YCL011C, strain gbp2, active compounds read low 0.98 | locus YCL016C, strain dcc1, active compounds read low 0.99 | locus YCL029C, strain bik1, active compounds read low 0.995 | locus YCL061C, strain MRC1, active compounds read low 0.965 | locus YCL069W, strain vba3, active compounds read low 0.964 | locus YCR088W, strain abp1, active compounds read low 0.981 | locus YDL005C, strain med2, active compounds read low 0.959 | locus YDL035C, strain GPR1, active compounds read low 0.898 | locus YDL040C, strain nat1, active compounds read low 0.995 | locus YDL074C, strain BRE1, active compounds read low 0.882 | locus YDL101C, strain DUN1, active compounds read low 0.975 | locus YDL185W, strain tfp1, active compounds read low 1.01 | locus YDL192W, strain arf1, active compounds read low 0.956 | locus YDR001C, strain nth1, active compounds read low 0.976 | locus YDR069C, strain doa4, active compounds read low 0.966 | locus YDR101C, strain arx1, active compounds read low 1.01 | locus YDR150W, strain NUM1, active compounds read low 0.991 | locus YDR159W, strain sac3, active compounds read low 0.978 | locus YDR195W, strain ref2 1.12 | locus YDR297W, strain sur2, active compounds read low 0.983 | locus YDR318W, strain mcm21, active compounds read low 0.962 | locus YDR334W, strain swr1, active compounds read low 0.936 | locus YDR335W, strain msn5, active compounds read low 0.925 | locus YDR388W, active compounds read low 0.983 | locus YDR392W, strain spt3, active compounds read low 0.937 | locus YDR502C, strain sam2, active compounds read low 0.961 | locus YEL003W, strain gim4, active compounds read low 0.945 | locus YEL037C, strain rad23, active compounds read low 0.99 | locus YEL061C, strain CIN8 (second series), active compounds read low 0.957 | locus YEL061C, strain CIN8, active compounds read low 0.967 | locus YER015W, strain faa2, active compounds read low 0.938 | locus YER016W, strain bim1, active compounds read low 0.976 | locus YER110C, active compounds read low 0.993 | locus YER111C, strain swi4, active compounds read low 0.989 | locus YER155C, strain BEM2 (second series), active compounds read low 0.987 | locus YER155C, strain BEM2, active compounds read low 0.994 | locus YER167W, strain BCK2, active compounds read low 0.988 | locus YFR010W, strain ubp6, active compounds read low 0.964 | locus YGL078C, strain dbp3, active compounds read low 1 | locus YGL086W, strain mad1, active compounds read low 0.949 | locus YGL167C, strain pmr1, active compounds read low 0.96 | locus YGL173C, strain kem1, active compounds read low 0.959 | locus YGL227W, strain vid30, active compounds read low 0.989 | locus YGL240W, strain doc1, active compounds read low 0.946 | locus YGL248W, strain PDE1, active compounds read low 0.936 | locus YGL253W, strain hxk2, active compounds read low 0.961 | locus YGR078C, strain PAC10, active compounds read low 0.903 | locus YGR135W, strain pre9, active compounds read low 0.952 | locus YGR229C, strain SMI1, active compounds read low 0.964 | locus YGR252W, strain gcn5, active compounds read low 0.882 | locus YHR013C, strain ard1, active compounds read low 0.994 | locus YHR027C, strain rpn1, active compounds read low 0.976 | locus YHR030C, strain SLT2, active compounds read low 0.981 and 1.03 | locus YHR079C, strain IRE1 (second series), active compounds read low 1.01 | locus YHR079C, strain IRE1, active compounds read low 1.03 | locus YHR094C, strain hxt1, active compounds read low 1.01 | locus YHR129C, strain ARP1, active compounds read low 0.968 | locus YHR142W, strain chs7, active compounds read low 0.929 | locus YHR200W, strain rpn10, active compounds read low 1 | locus YIL066C, strain RNR3, active compounds read low 0.881 | locus YIL073C, strain SPO22, active compounds read low 0.897 | locus YIL125W, strain kgd1, active compounds read low 0.994 | locus YIR030C, strain dcg1, active compounds read low 0.993 | locus YJL092W, strain hpr5, active compounds read low 0.993 | locus YJL095W, strain BCK1 (second series), active compounds read low 0.982 | locus YJL095W, strain BCK1, active compounds read low 0.819 and 1.04 | locus YJL115W, strain asf1, active compounds read low 0.97 | locus YJL129C, strain trk1, active compounds read low 0.965 | locus YJL134W, strain LCB3, active compounds read low 0.988 | locus YJL154C, strain vps35, active compounds read low 0.983 | locus YJL164C, strain tpk1, active compounds read low 0.964 | locus YJL166W, strain qcr8, active compounds read low 0.952 | locus YJL168C, strain set2, active compounds read low 0.994 | locus YJL187C, strain SWE1 (second series), active compounds read low 0.928 | locus YJR043C, strain POL32, active compounds read low 0.933 | locus YJR066W, strain TOR1, active compounds read low 0.99 | locus YKL009W, strain mrt4, active compounds read low 0.948 | locus YKL068W, active compounds read low 0.995 | locus YKL085W, strain MDH1 (second series), active compounds read low 0.98 | locus YKL085W, strain MDH1, active compounds read low 0.98 | locus YKL160W, strain elf1, active compounds read low 0.942 | locus YKL190W, strain CNB1, active compounds read low 0.977 | locus YKR001C, strain vps1, active compounds read low 0.908 | locus YKR091W, strain srl3, active compounds read low 0.98 | locus YLL001W, strain dnm1, active compounds read low 0.94 | locus YLL026W, active compounds read low 0.988 | locus YLL041C, strain sdh2, active compounds read low 0.974 | locus YLR027C, strain aat2, active compounds read low 0.968 | locus YLR058C, strain SHM2, active compounds read low 0.958 | locus YLR102C, strain apc9, active compounds read low 1.02 | locus YLR113W, strain HOG1, active compounds read low 1.07 | locus YLR221C, strain rsa3, active compounds read low 0.956 | locus YLR258W, strain gsy2, active compounds read low 0.968 | locus YLR268W, strain sec22, active compounds read low 0.973 | locus YLR320W, strain mms22, active compounds read low 0.94 | locus YLR330W, strain CHS5, active compounds read low 0.979 | locus YLR342W, strain FKS1, active compounds read low 0.914 | locus YLR357W, strain rsc2, active compounds read low 1.02 | locus YLR370C, strain arc18, active compounds read low 0.98 | locus YLR371W, strain rom2, active compounds read low 0.986 | locus YLR384C, strain iki3, active compounds read low 0.96 | locus YLR418C, strain cdc73, active compounds read low 0.905 | locus YML016C, strain PPZ1, active compounds read low 0.973 | locus YML032C, strain rad52, active compounds read low 0.958 | locus YML120C, strain ndi1, active compounds read low 0.971 | locus YML124C, strain tub3, active compounds read low 0.995 | locus YMR058W, strain fet3, active compounds read low 0.959 | locus YMR078C, strain ctf18, active compounds read low 0.994 | locus YMR125W, strain sto1, active compounds read low 0.988 | locus YMR129W, active compounds read low 0.987 | locus YMR205C, strain PFK2, active compounds read low 0.945 | locus YMR223W, strain ubp8, active compounds read low 0.973 | locus YMR231W, strain pep5, active compounds read low 0.969 | locus YMR307W, strain GAS1, active compounds read low 0.763 | locus YNL067W, strain RPL9B, active compounds read low 0.935 | locus YNL071W, strain lat1, active compounds read low 0.978 | locus YNL128W, strain TEP1, active compounds read low 0.967 | locus YNL183C, strain NPR1, active compounds read low 0.986 | locus YNL209W, strain ssb2, active compounds read low 0.973 | locus YNL233W, strain BNI4, active compounds read low 0.936 | locus YNL248C, strain rpa49, active compounds read low 0.908 | locus YNL250W, strain rad50, active compounds read low 0.992 | locus YNL271C, strain bni1, active compounds read low 0.974 | locus YNL298W, strain CLA4, active compounds read low 0.963 | locus YNL322C, strain KRE1 (second series), active compounds read low 0.984 | locus YNL322C, strain KRE1, active compounds read low 0.988 | locus YNR049C, strain mso1, active compounds read low 0.987 | locus YOL006C, strain TOP1, active compounds read low 0.618 | locus YOL012C, strain htz1 1.37 | locus YOL147C, strain pex11, active compounds read low 1 | locus YOR001W, strain rrp6, active compounds read low 0.955 | locus YOR061W, strain CKA2, active compounds read low 0.971 | locus YOR069W, strain VPS5, active compounds read low 0.978 | locus YOR070C, strain gyp1, active compounds read low 0.979 | locus YOR080W, strain dia2, active compounds read low 0.963 | locus YOR083W, strain WHI5, active compounds read low 0.934 | locus YOR106W, strain vam3, active compounds read low 0.902 | locus YOR136W, strain idh2, active compounds read low 1.01 | locus YOR144C, strain elg1, active compounds read low 0.993 | locus YOR231W, strain MKK1, active compounds read low 1.04 | locus YOR265W, strain rbl2, active compounds read low 0.977 | locus YOR270C, strain vph1, active compounds read low 0.852 | locus YOR290C, strain snf2, active compounds read low 0.961 | locus YOR316C, strain cot1, active compounds read low 0.987 | locus YPL051W, strain arl3, active compounds read low 0.916 | locus YPL055C, strain LGE1, active compounds read low 0.89 | locus YPL078C, strain atp4, active compounds read low 0.908 | locus YPL106C, strain sse1, active compounds read low 0.992 | locus YPL240C, strain hsp82, active compounds read low 0.986 | locus YPL256C, strain CLN2, active compounds read low 1.06 | locus YPR119W, strain clb2, active compounds read low 1 | locus YPR141C, strain kar3, active compounds read low 0.996 | locus YPR167C, strain met16, active compounds read low 0.975 | strain wtn01, active compounds read low 0.986
